Source: PubChem BioAssay (NCI)
Compounds without any hit were thinned out: in the full panel of roughly 79,000, 15% have a hit. Activity calls are given as the source filed them. Cut-off read from the data, not from the text of the source: active = growth inhibition above about 70%; inactive = the rest.

Assay: NCI Yeast Anticancer Drug Screen. Data for the sgs1 mgt1 strain (AID 161);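 note: 0% = growth of cultures given vehicle only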
Settings: S. cerevisiae sgs1 mgt1 strain, at 50.0 µM, active compounds read high
Method in brief: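 Inhibition of yeast growth, normalised to vehicle-treated controls, is reported for a strain bearing genetic alterations in DNA damage repair.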

Row | Compound | growth inhibition
1 | Cc1cn(C2CC(O)C(CO)O2)c(=O)nc1NC1CC1 (stereo not given) | -1% (inactive)
2 | CNCSc1ccccc1 | -1.75% (inactive)
3 | Cc1ccc(NC(=S)NC(Cc2ccccc2)c2ccccc2)cc1 (stereo not given) | -1.05% (inactive)
4 | CC(=O)NS(=O)(=O)c1ccc(NC(=O)COC(=O)c2cccc3c(=O)c4ccccc4[nH]c23)cc1 | -48.6% (inactive)
5 | Cc1ccc(CNC2=C(Cl)C(=O)c3ccccc3C2=O)cc1C | 97.2% (active)
6 | Cc1ccc(Cl)c2c1C(=O)c1ccccc1C2=O | 3.3% (inactive)
7 | NC(=O)/C(=C\c1ccncc1)c1cccc2ccccc12 | -41.1% (inactive)
8 | CC(=O)OCC1OC(n2nc(/C=C/c3ccccc3)c(=O)n(-c3ccccc3)c2=S)C(OC(C)=O)C(OC(C)=O)C1OC(C)=O (stereo not given) | 8.85% (inactive)
9 | COC1(OC)C(c2ccc(Cl)cc2)C(C#N)(C#N)C1(OC)OC (stereo not given) | -14.2% (inactive)
10 | N=C(N)S/C=C/C(=O)O | -20.5% (inactive)
11 | Clc1ccc(/C=N/c2ccccn2)cc1 | -22.8% (inactive)
12 | Clc1nnc(Cl)c2ncccc12 | -3.6% (inactive)
13 | O=C(NN=C1CCCCC1)c1ccccc1 | -9.9% (inactive)
14 | Clc1ccc2c(N3CCC(CCC4CCN(c5ncnc6cc(Cl)ccc56)CC4)CC3)ncnc2c1 | -7.4% (inactive)
15 | CCOC(=O)Nc1cc2c(c(N)n1)N=C(CN(C)c1ccccc1)CN2 | 59.5% (inactive)
16 | NCCCN(CCO)CCO | -27.9% (inactive)
17 | Nc1nc(Cl)nc(Nc2ccc(-c3cc4ccc(-c5ncc[nH]5)cc4[nH]3)cc2)n1 | 45.4% (inactive)
18 | CCCC(C(C)=O)C(C)=O | -4.85% (inactive)
19 | O=C(O)C(CSC(c1ccccc1)(c1ccccc1)c1ccccc1)NSc1ccccc1[N+](=O)[O-] (stereo not given) | 97.7% (active)
20 | Cc1ccc(-c2cc(-c3ccco3)nc(N)n2)o1 | 10.6% (inactive)

Row | Compound | growth inhibition
21 | O=C(c1cc(O)c(O)c(O)c1)c1ccc(O)c(O)c1O | 11.3% (inactive)
22 | CC(=O)Nc1ccc(/C=C/C(=O)c2sc(-c3cccnc3)nc2C)cc1 | 3.25% (inactive)
23 | COC(=O)c1cc(Cl)c(C(=O)OC)cc1Cl | 3.85% (inactive)
24 | CN1CCCc2cccc(NC(=O)C3CCCNC3=O)c21 (stereo not given) | -2.3% (inactive)
25 | O=C(O)C1Cc2c([nH]c3ccccc23)C(CCCCO)N1 (stereo not given) | -15.9% (inactive)
26 | CCN(CC)CCNC(=O)c1ccccc1NC(=O)C(=O)Nc1ccccc1C(=O)NCCN(CC)CC | -55.2% (inactive)
27 | CO[C@@H]1C=C[C@@]23c4cc5c(cc4CN(C[C@@H]2O)[C@H]3C1)OCO5 | -11.9% (inactive)
28 | COc1c(Cl)cc(Cl)c(C)c1C(C)C(=O)O (stereo not given) | 2.6% (inactive)
29 | O=C(O)c1c(Cl)c(Cl)c(Cl)c(Cl)c1C(=O)Nc1cccc(C(F)(F)F)c1 | -8.8% (inactive)
30 | COc1nc(SC)nc2c1cnn2C1OC(C(O)CO)C(OC)C1O (stereo not given) | 3.35% (inactive)
31 | Cc1ccc(S(=O)(=O)N2CCSCCN(S(=O)(=O)c3ccc(C)cc3)CCN(S(=O)(=O)c3ccc(C)cc3)CC2)cc1 | 0.2% (inactive)
32 | CN(C)NC(=O)Oc1ccc(Cl)cc1 | -11.4% (inactive)
33 | Cc1cc(C)c(NC(=O)CC#N)cc1C | -17.4% (inactive)
34 | CC(=O)OC1CC2CC1C1C=CCC21 (stereo not given) | 19.8% (inactive)
35 | O=[N+]([O-])c1ccccc1C=Nc1ccc2nc(SCc3ccccc3)sc2c1 | 3.95% (inactive)
36 | Cc1ccc(C(=O)c2ccc(O)cc2)cc1 | -6.5% (inactive)
37 | N/N=C1\C(=O)N(Cc2ccccc2)C(=O)C1C(=O)NCc1ccccc1 (stereo not given) | 3.4% (inactive)
38 | CCN(CC)C(COC(=O)Nc1ccccc1)COC(=O)Nc1ccccc1 | 0.6% (inactive)
39 | COC(=O)C(=O)C(C(=O)C(=O)Nc1cccc(OC)c1)c1nc2ccc(Cl)cc2[nH]c1=O (stereo not given) | -8.25% (inactive)
40 | O=c1nc(NC2CC2)ccn1C1OC(CO)C(O)C1O (stereo not given) | -1% (inactive)
